# From PubChem
# MazF activator – activators of E. coli MazEF toxin-antitoxin RNase, primary screen, biochemical, fluorescence, uHTS. FAM/BHQ RNA-DNA oligo cleavage fluorescence, 5 h. activation, % at 20 µM. 0.32% of 350,000 active; in the data active = activation above about 50%
# Target sequence (P0AE70 whole entry, looked up): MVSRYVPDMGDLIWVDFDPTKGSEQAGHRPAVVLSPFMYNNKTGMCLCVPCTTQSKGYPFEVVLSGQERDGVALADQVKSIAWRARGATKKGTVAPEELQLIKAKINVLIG
# PfHsp40 yeast – rescue of yeast from PfHsp40 toxicity, primary screen, S. cerevisiae, ATP luminescence; S. cerevisiae expressing PfHsp40, growth rescue; growth rescue, % at 12.5 µM; 0.68% of 340,000 active; AID 504582, 2011; in the data active = growth rescue above about 28%, passing the limit was not always enough;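 also: yeast W303a lacking pdr1 and pdr3 grown in galactose medium; growth measured after three days at 30 °C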
# BJeLR viability – MLPCN primary cell-based screen for lethality selective to Ras in HRASV12 cells; AID 1554, 2009; 0.17% of 300,000 active; inhibition, % (test concentration not listed); BJeLR (HRASV12) viability, CellTiter-Glo ATP luminescence, 48 h; in the data active = inhibition above about 50%
# SARS 3CLpro inh – SARS-CoV 3CLpro protease inhibitors, primary screen, biochemical, quenched FRET. inhibition, % at 6 µM. 0.14% of 290,000 active. Replicase polyprotein 1ab (Severe acute respiratory syndrome coronavirus), P0C6X7. recombinant SARS-CoV 3CLpro, quenched FRET peptide cleavage. AID 1706, 2009; in the data active = inhibition above about 12%
# BioA inh-1 – M. tuberculosis BioA enzyme inhibitors, primary screen, biochemical, plate reader, single point, HTS | 7,8-diaminopelargonic acid synthase BioA (Mycobacterium tuberculosis) | purified M. tuberculosis BioA enzyme | inhibition, % at 9.99 µM | 0.096% of 360,000 active; in the data active = inhibition above about 40%
# Yp Topo-I inh – Yersinia pestis topoisomerase I inhibitors, primary screen, biochemical, cleavage product accumulation, plate reader, single point; DNA topoisomerase I (Yersinia pestis CO92); Y. pestis Topo-I cleavage product accumulation; AID 504884, 2011; activity, % at 10 µM; 0.064% of 360,000 active; in the data active = activity above about 50%, passing the limit was not always enough
# BioA inh-2 – Mtb BioA enzyme inhibitors, dose response, biochemical, plate reader, cherry-pick samples, set 03; 310 tested, under 10 active; max activity, %; purified BioA enzyme; shares compounds with BioA inh-1;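 also: top concentration of the dilution series was 10 µM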
# Target sequence (P9WQ81 whole entry, looked up): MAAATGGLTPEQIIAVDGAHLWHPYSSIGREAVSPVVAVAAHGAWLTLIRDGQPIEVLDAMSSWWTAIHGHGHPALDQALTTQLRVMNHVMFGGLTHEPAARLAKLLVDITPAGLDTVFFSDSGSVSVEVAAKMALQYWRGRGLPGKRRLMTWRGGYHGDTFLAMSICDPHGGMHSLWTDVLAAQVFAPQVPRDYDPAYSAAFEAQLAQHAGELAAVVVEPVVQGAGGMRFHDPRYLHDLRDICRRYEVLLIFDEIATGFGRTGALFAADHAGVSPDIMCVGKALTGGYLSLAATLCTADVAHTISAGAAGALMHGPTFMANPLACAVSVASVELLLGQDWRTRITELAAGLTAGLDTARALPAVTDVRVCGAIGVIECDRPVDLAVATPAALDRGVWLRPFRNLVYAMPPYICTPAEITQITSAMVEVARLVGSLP
# HepG2 cytotox – cytotoxicity in HepG2 cells, dose response, cytotoxicity control, cell-based, plate reader, cherry-pick, two tests; shares compounds with BioA inh-1; max activity, %; 310 tested, under 10 active
# 3T3 cytotox 5 – cytotoxicity in NIH3T3 fibroblasts, dose response, cytotoxicity control, cell-based, plate reader, cherry-pick, two tests. activity change, negative = cytotoxicity, % at 26 µM. shares compounds with BioA inh-1. 310 tested, under 10 active
# * hit, by the source's call; i = inactive; ? = inconclusive; nt = no result shown; [ ] = another dose, or the depositor's remark. Rows were chosen to be rich in hits. Some 1.1% of all compounds tested hit in one or more screens of this group. Unless noted, no rule for the calls is given here.
SMILES,MazF activator,PfHsp40 yeast,BJeLR viability,SARS 3CLpro inh,BioA inh-1,Yp Topo-I inh,BioA inh-2,HepG2 cytotox,3T3 cytotox 5
C/C=C/c1ccc2c(c1)O[C@@H](CN(C)C(=O)Nc1ccccc1)[C@H](C)CN([C@H](C)CO)S2(=O)=O,nt,nt,nt,nt,42*,nt,-5,i,4
O=C(COc1ccc2ccc(=O)oc2c1)N1CCN(c2ccc(F)cc2)CC1,6,1,4,0,55*,3,-11,-12,-8
COC(=O)C[C@@H]1CC[C@@H]2[C@H](COC[C@@H](O)CN2C(=O)Nc2cccc(F)c2)O1,nt,nt,nt,nt,46*,nt,-7,i,-1
C=C(C)n1c(=O)n(Cc2ccccc2C)c2ccccc21,-2,-1,-7,3,48*,8,-10,-14,-18
O=C(OCC(=O)N1CCc2ccccc21)c1ccccn1,-8,-1,-1,6,nt,5,nt,nt,nt
Cc1cccc(NC(=O)NC(C)CCc2ccccc2)c1 (stereo not drawn),-1,2,1,0,-1,4,nt,nt,nt
Fc1ccc2[nH]c3c(NCCN4CCOCC4)ncnc3c2c1,7,0,2,-2,54*,-3,5,?,?
C[C@@H]1CN([C@@H](C)CO)C(=O)c2cc(C#CC3CCCCC3)cnc2O[C@H]1CN(C)S(C)(=O)=O,nt,nt,nt,nt,2,nt,nt,nt,nt
Cc1ccc(Nc2nc(N)nc(CN3CCCCCC3)n2)c(C)c1,0,5,-4,-3,3,12,nt,nt,nt
C[C@@H]1CN([C@H](C)CO)C(=O)c2cc(C#C[C@@H](C)O)cnc2O[C@H]1CN(C)Cc1cccc(F)c1,nt,nt,nt,nt,5,nt,nt,nt,nt
COc1ccc(C2c3c(-c4cc(Cl)c(C)cc4O)n[nH]c3C(=O)N2Cc2cccnc2)cc1OC (stereo not drawn),1,0,4,5,56*,-2,-6,-10,-6
COc1cc2c(cc1NC(=O)c1cccnc1)CCCC2,2,0,-2,-1,56*,-8,-7,-12,-8
O=C(NCc1ccco1)c1ccc(-c2ccc3nccn3c2)cc1,nt,nt,nt,nt,48*,6,4,28,11
C[C@H](CO)N1C[C@H](C)[C@H](CN(C)Cc2ccc(C(F)(F)F)cc2)Oc2ccc(NC(=O)Cn3cnnn3)cc2C1=O,nt,nt,nt,nt,1,nt,nt,nt,nt
C[C@@H]1CN([C@@H](C)CO)C(=O)c2cc(NS(=O)(=O)c3ccc(Cl)cc3)ccc2O[C@@H](C)CCCCO[C@@H]1CN(C)Cc1ccc2c(c1)OCO2,nt,nt,nt,nt,0,nt,nt,nt,nt
COc1cccc(OCc2cc(C(=O)N3CCC(c4ccncc4)CC3)no2)c1,1,-1,10,-1,2,8,nt,nt,nt
O=C(C[C@@H]1C[C@H]2c3cc(NC(=O)c4cccnc4)ccc3O[C@H]2[C@H](CO)O1)NCC(F)(F)F,nt,nt,nt,nt,18,nt,nt,nt,nt
CCCCN1C(=O)c2ccc(C(=O)Nc3cccnc3)cc2C1=O,-2,0,-1,-2,82*,-8,-7,6,-1
Cc1nc2nc(SCC(=O)NCCCN3CCOCC3)nn2c(C)c1Cc1ccccc1,7,-2,6,-2,47*,4,-5,7,9
CC(C)(C)c1cc(CCC(=O)NNC(=O)c2ccco2)cc(C(C)(C)C)c1O,-5,0,-4,0,nt,-4,nt,nt,nt
COc1ccccc1NS(=O)(=O)c1cc(NC(=O)C(C)C)ccc1N1CCCCC1,2,-2,6,5,nt,6,nt,nt,nt
O=C(Nc1nnc(SCc2ccc(F)cc2)s1)c1cccnc1Cl,0,-1,6,3,5,7,nt,nt,nt
Cc1nc(-c2cccnc2)sc1C(=O)Nc1cccc(C(F)(F)F)c1,2,3,-3,3,50*,-2,-9,?,-2
CNC[C@H]1Oc2ccc(NS(=O)(=O)c3cccs3)cc2C(=O)N([C@@H](C)CO)C[C@H]1C,nt,nt,nt,nt,-1,nt,nt,nt,nt
CC(=O)OCC(=O)[C@@]1(OC(C)=O)[C@@H](C)C[C@H]2[C@@H]3C[C@H](F)C4=CC(=O)C=C[C@]4(C)[C@@]3(F)[C@@H](O)C[C@@]21C,-12,2,4,-3,51*,10,-5,16,6
SMILES,MazF activator,PfHsp40 yeast,BJeLR viability,SARS 3CLpro inh,BioA inh-1,Yp Topo-I inh,BioA inh-2,HepG2 cytotox,3T3 cytotox 5
O=C(Cc1ccccc1)N1C[C@@H]2[C@H](c3ccccc31)[C@@H](CO)N2C(=O)C1CCCC1,nt,nt,nt,nt,4,nt,nt,nt,nt
CC1CCCN(c2ccc(C(=O)Nc3cccnc3)cc2[N+](=O)[O-])C1 (stereo not drawn),10,6,9,5,54*,7,-7,5,-9
COc1ccc2oc(C(=O)OCC(=O)Nc3cc(S(=O)(=O)N4CCOCC4)ccc3OC)c(C)c2c1,-4,0,0,nt,-1,3,nt,nt,nt
C[C@H]1CN([C@@H](C)CO)C(=O)c2cc(-c3ccc(F)cc3)cnc2O[C@H]1CN(C)Cc1ccc(F)cc1,nt,nt,nt,nt,0,nt,nt,nt,nt
COc1ccc(C2c3c(oc4ccccc4c3=O)C(=O)N2CCCN2CCOCC2)cc1 (stereo not drawn),3,nt,1,-3,nt,nt,nt,nt,nt
O=C1O[C@H](c2ccccc2)[C@H](c2ccccc2)N2[C@H]1[C@@H](C(=O)N1CCCCCCC1)[C@]1(C(=O)Nc3ccc(C#CCCO)cc31)[C@H]2c1ccc(O)cc1,nt,nt,nt,nt,-2,nt,nt,nt,nt
O=C(c1ccccc1F)N1CC[C@@H]2[C@H]1c1cc(Br)ccc1N[C@@H]2CO,nt,nt,nt,nt,49*,nt,4,i,6
COc1ccc(S(=O)(=O)NC2CC3CCC2C3)cc1Cl (stereo not drawn),-5,0,-12,2,nt,3,nt,nt,nt
COc1ccc(-c2n[nH]c3c2CN(C(=O)c2ccc(OC)c(OC)c2)CC3)cc1,5,1,35,-4,86*,15,-8,29,7
Cc1[nH]n(-c2ccccc2)c(=O)c1C(=O)c1cccc(F)c1,5,-1,8,1,nt,-5,nt,nt,nt
COc1ccc(C(=O)Nc2cccnc2)cc1OC,3,13,-13,2,57*,1,-5,24,-2
CN1c2ccc(-c3cccc(F)c3)cc2[C@H]2[C@H](CCN2C(=O)c2ccncc2)[C@H]1CO,nt,nt,nt,nt,95*,nt,-11,i,2
C[C@H](CO)N1C[C@H](C)[C@@H](CN(C)S(C)(=O)=O)Oc2ccc(NC(=O)Nc3ccc(C(F)(F)F)cc3)cc2CC1=O,nt,nt,nt,nt,0,nt,nt,nt,nt
